We go through 20 molecules from PubChem BioAssay.

Assay [1] relates to XIP peptide (Xip251-270) binding. Briefly: XIP fragment 251-270 binding compounds – biochemical, small-molecule microarray, fluorescence 635/667 nm, 0.1 µg/mL protein, primary screen (AID 1182). As to conditions: fluorescent protein binding, 635 nm, higher = more signal, called active from +8 up or from −8 down.
In the next assay the test system is XIP peptide (Xip251-270). Nature of the assay: compounds binding XIP fragment 251-270 – biochemical, small-molecule microarray, fluorescence 635/667 nm, 0.5 µg/mL protein, primary screen (AID 1183). As to conditions: fluorescence 635 nm, higher = more signal.
A short description of assay [2]: blood-stage malaria parasite viability loss – strain 3D7, DAPI fluorescence, 100 nL, primary screen (AID 1184).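 Note: parasites grown inside human red blood cells in medium with human serum.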 As to conditions: P. falciparum 3D7 growth, 3 d, higher = more signal.
The target in assay [3] is Homeobox protein Hox-A13 (Mus musculus) (UniProt Q62424). Nature of the assay: disruptors of Hoxa13 oligonucleotide interaction – biochemical, fluorescence polarization, labeled oligonucleotide, primary screen (AID 1185). As to conditions: Hoxa13:DNA binding, 15 min, higher = more signal, called active from +8 up or from −8 down. A general note: In fluorescence polarisation assays a small probe gives low polarisation when free and higher when bound to something large.

Active and inactive are the calls of the source.

Chain of Homeobox protein Hox-A13 (Mus musculus) (Q62424 whole entry, looked up): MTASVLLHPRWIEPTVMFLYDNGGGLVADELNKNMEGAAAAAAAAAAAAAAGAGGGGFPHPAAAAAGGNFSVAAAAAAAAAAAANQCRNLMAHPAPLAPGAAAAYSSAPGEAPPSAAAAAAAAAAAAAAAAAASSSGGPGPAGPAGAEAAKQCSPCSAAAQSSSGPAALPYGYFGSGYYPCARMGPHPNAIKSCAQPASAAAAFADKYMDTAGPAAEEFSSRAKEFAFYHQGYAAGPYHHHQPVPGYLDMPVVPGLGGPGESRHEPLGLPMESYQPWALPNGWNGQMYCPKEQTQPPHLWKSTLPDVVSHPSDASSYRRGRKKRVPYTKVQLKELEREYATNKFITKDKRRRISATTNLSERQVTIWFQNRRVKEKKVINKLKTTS

As for `CCc1cc2c(nc1CC)CCN(CCC(C)=NOC[C@H]1O[C@H](c3ccccc3)C=C[C@@H]1Oc1ccc(OC)cc1)C2`, the composite z-score in assay [1] is 0.248 (inactive); in the assay on XIP peptide (Xip251-270) it was 0.431. In addition, the z-score in assay [2] is -1.63; in assay [3] it was -3.13 (inactive).

As to `COC(=O)[C@@H]1CC[C@H](C)[C@@H](c2ccc(C)cc2)N1C(=O)c1ccc(C=NO[C@@H](C)c2cn([C@H](CO)Cc3ccccc3)nn2)cc1`, the composite z-score in assay [1] is -0.0658 (inactive); with XIP peptide (Xip251-270), 0.739. In addition, the z-score in assay [2] was -0.309; in assay [3], -5.13 (inactive).

In the case of `CC(CCN1CCCCc2nc(C)c(C)cc21)=NOC[C@@H](O)COCc1ccco1`, the composite z-score is 2.22 (inactive) in assay [1] and 0.863 with XIP peptide (Xip251-270). Further, the z-score in assay [2] was -0.246; in assay [3] it was -4.37 (inactive).

With `CC(C)=CCCC(C)=CCON=C1C[C@@H](O)[C@@H](O)[C@@H]2[C@@H]3C(=O)N(Cc4ccccc4)C(=O)[C@@H]3CC[C@H]12`, the composite z-score was -0.0515 (inactive) in assay [1] and 0.419 in the assay on XIP peptide (Xip251-270). The z-score in assay [2] is -0.869; in assay [3], -4.91 (inactive).

On to `C=CC1=C[C@H](O)[C@@H]2O[C@@H]2C12OCCCO2`, for which the composite z-score in assay [1] was -0.49 (inactive); in the assay with XIP peptide (Xip251-270) it was 0.343. The z-score was -0.706 in assay [2] and -1.87 (inactive) in assay [3].

Consider `CCOC(=O)NN=C1C[C@@H](O)[C@@H](O)[C@@H]2[C@@H]3C(=O)N([C@@H](C)c4ccccc4)C(=O)[C@@H]3CC[C@@H]12`, for which the values for the composite z-score (in assay [1]; in the assay with XIP peptide (Xip251-270)) were -0.235 (inactive) and 0.519, respectively. Also, the z-score in assay [2] is 0.156; in assay [3], -1.84 (inactive).

For the molecule `CC(C)=CCCC(C)=CCON=C1C[C@@H](O)[C@@H](O)[C@@H]2[C@@H]3C(=O)N(C4CCCCC4)C(=O)[C@@H]3CC[C@@H]12`, the composite z-score in assay [1] is -0.318 (inactive); in the assay on XIP peptide (Xip251-270) it was 0.426. Further, the z-score in assay [2] is 0.242; in assay [3], -2.99 (inactive).

As for `C[C@@H](c1ccccc1)N1C(=O)[C@H]2[C@H]3[C@H](O)[C@H](O)CC(=O)[C@H]3CC[C@H]2C1=O`, the composite z-score in assay [1] is -0.286 (inactive); with XIP peptide (Xip251-270), 0.251. Further, the z-score in assay [2] is 0.676; in assay [3], 0.0632 (inactive).

With `CCOC(=O)[C@H](CC(C)C)NC(=O)CCC1CC(OC(=O)NCc2cccc3ccccc23)CC2(CCCC(COC(=O)NCCCN3CCCC3=O)O2)O1` (stereo not given in full), the composite z-score is -0.0359 (inactive) in assay [1] and 0.524 in the assay with XIP peptide (Xip251-270). Also, the results for the z-score in assay [2] and in assay [3] were -1.92 and -4.61 (inactive), respectively.

Turning to `C#CCCCON=C1[C@H]2CCn3c(=O)n(-c4ccccc4)c(=O)n3[C@H]2[C@H](O)[C@@H]2O[C@H]12`, the composite z-score in assay [1] is 0.245 (inactive); in the assay on XIP peptide (Xip251-270), 0.193. Moreover, the figures for the z-score in assay [2] and in assay [3] were -1.19 and 0.241 (inactive), respectively.

With `C=CC[C@@H]1C=C[C@H](ON=C(C)CCC(=O)OC[C@H]2O[C@H](c3ccccc3)C=C[C@@H]2Oc2ccc(OC)cc2)[C@@H](CO)O1`, the composite z-score in assay [1] was 0.0195 (inactive); in the assay on XIP peptide (Xip251-270) it was 0.595. Further, the values for the z-score in assay [2] and in assay [3] were 0.298 and -5.41 (inactive), respectively.

`CCC=CCCC(OC(=O)c1ccc(Br)cc1)C1=CCCCC1=O` (stereo not given): the composite z-score in assay [1] is 0.84 (inactive); with XIP peptide (Xip251-270) it was 0.49. In addition, the z-score in assay [2] was -0.713; in assay [3], -3.22 (inactive).

`COC(=O)[C@H](C)NC(=O)CCC1CC(OC(=O)NCCc2ccc(F)cc2)CC2(CCCC(COC(=O)NCc3cccc(C(F)(F)F)c3)O2)O1` (stereo not given in full): the composite z-score in assay [1] was 0.64 (inactive); in the assay on XIP peptide (Xip251-270), 0.517. For the same molecule, the z-score was -0.506 in assay [2] and -6.12 (inactive) in assay [3].

For the molecule `COC(=O)CC=C[C@@H](C)[C@@H](C=NO[C@@H]1O[C@H](COC(C)=O)[C@@H](OC(C)=O)[C@H](OC(C)=O)[C@H]1OC(C)=O)OC`, the composite z-score was -0.865 (inactive) in assay [1] and -0.17 with XIP peptide (Xip251-270). Also, the figures for the z-score in assay [2] and in assay [3] were -0.0925 and -2.16 (inactive), respectively.

Turning to `CC(C)=CCCC(C)=CCON=C1C[C@@H](O)[C@@H](O)[C@@H]2[C@@H]3C(=O)N(Cc4ccccc4)C(=O)[C@@H]3CC[C@@H]12`, the composite z-score in assay [1] was 0.146 (inactive); in the assay with XIP peptide (Xip251-270), 0.703. For the same molecule, the z-score in assay [2] was 0.83; in assay [3], -0.241 (inactive).

In the case of `CO[C@@H]1COC(=O)[C@H](CCSC)NC(=O)CC=C[C@@H](C)COC(=O)CCC[C@H]1C`, the composite z-score in assay [1] was 1.2 (inactive); in the assay on XIP peptide (Xip251-270) it was 0.929. Moreover, the z-score was -0.766 in assay [2] and -2.31 (inactive) in assay [3].

Take `CC(C)CON=C1C[C@@H](O)[C@@H](O)[C@@H]2[C@@H]3C(=O)N(C4CCCCC4)C(=O)[C@@H]3CC[C@H]12`: the composite z-score is 0.273 (inactive) in assay [1] and 0.793 in the assay on XIP peptide (Xip251-270). The z-score in assay [2] is -0.0504; in assay [3] it was 0.866 (inactive).

For `C=COC[C@@H]1CN2[C@@H](CC[C@@H](C)[C@@H]2c2ccc(Br)cc2)C(=O)O1`, the composite z-score in assay [1] is -0.0657 (inactive); with XIP peptide (Xip251-270) it was 0.103. Also, the z-score was -0.977 in assay [2] and -2.54 (inactive) in assay [3].

`COC(=O)[C@H](C)NC(=O)CCC1CC(OC(=O)NCc2ccc3c(c2)OCO3)CC2(CCCC(COC(=O)NCC(c3ccccc3)c3ccccc3)O2)O1` (stereo not given in full): the composite z-score in assay [1] was 1.93 (inactive); in the assay with XIP peptide (Xip251-270), 0.699. Also, the z-score was -1.77 in assay [2] and -6.84 (inactive) in assay [3].

With `CC(C)C[C@H](NC(=O)CCC1CC(OC(=O)NCc2cccc3ccccc23)CC2(CCCC(COC(=O)NCc3ccccc3)O2)O1)C(=O)NCC(c1ccccc1)c1ccccc1` (stereo not given in full), the composite z-score is -0.284 (inactive) in assay [1] and 0.673 with XIP peptide (Xip251-270). For the same molecule, the z-score in assay [2] is -1.65; in assay [3], -6.28 (inactive).
